Where “and” joins values, the source holds several entries; their conditions need not be identical. Identical values can stand only once.
How the values were obtained:
[1] = target: T1, Tyrosine-protein kinase ITK/TSK (Homo sapiens) (UniProt Q08881); details: at 1 µM;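 note: values are mean percent inhibition of ITK from the GSK PKIS screen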
T1 sequence (whole entry): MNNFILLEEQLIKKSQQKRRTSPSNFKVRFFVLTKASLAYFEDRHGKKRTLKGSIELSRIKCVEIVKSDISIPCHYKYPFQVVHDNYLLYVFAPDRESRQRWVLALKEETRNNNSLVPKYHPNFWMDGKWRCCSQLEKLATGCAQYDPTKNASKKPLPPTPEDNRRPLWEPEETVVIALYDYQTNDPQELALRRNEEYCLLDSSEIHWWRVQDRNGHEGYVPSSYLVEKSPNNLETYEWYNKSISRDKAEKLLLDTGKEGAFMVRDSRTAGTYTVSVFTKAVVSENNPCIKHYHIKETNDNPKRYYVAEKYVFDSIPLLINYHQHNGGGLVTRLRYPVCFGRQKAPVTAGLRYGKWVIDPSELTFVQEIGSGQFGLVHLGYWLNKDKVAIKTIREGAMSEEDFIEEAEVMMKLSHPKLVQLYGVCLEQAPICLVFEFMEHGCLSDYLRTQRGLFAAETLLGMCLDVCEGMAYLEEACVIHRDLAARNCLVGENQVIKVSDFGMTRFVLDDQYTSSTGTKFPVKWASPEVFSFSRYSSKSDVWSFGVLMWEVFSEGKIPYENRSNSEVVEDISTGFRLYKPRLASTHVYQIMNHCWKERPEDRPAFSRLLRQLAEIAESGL

[2] = target: Tyrosine-protein kinase JAK1 (Homo sapiens) (UniProt P23458); details: at 0.1 µM
Sequence of Tyrosine-protein kinase JAK1 (Homo sapiens) (P23458 whole entry): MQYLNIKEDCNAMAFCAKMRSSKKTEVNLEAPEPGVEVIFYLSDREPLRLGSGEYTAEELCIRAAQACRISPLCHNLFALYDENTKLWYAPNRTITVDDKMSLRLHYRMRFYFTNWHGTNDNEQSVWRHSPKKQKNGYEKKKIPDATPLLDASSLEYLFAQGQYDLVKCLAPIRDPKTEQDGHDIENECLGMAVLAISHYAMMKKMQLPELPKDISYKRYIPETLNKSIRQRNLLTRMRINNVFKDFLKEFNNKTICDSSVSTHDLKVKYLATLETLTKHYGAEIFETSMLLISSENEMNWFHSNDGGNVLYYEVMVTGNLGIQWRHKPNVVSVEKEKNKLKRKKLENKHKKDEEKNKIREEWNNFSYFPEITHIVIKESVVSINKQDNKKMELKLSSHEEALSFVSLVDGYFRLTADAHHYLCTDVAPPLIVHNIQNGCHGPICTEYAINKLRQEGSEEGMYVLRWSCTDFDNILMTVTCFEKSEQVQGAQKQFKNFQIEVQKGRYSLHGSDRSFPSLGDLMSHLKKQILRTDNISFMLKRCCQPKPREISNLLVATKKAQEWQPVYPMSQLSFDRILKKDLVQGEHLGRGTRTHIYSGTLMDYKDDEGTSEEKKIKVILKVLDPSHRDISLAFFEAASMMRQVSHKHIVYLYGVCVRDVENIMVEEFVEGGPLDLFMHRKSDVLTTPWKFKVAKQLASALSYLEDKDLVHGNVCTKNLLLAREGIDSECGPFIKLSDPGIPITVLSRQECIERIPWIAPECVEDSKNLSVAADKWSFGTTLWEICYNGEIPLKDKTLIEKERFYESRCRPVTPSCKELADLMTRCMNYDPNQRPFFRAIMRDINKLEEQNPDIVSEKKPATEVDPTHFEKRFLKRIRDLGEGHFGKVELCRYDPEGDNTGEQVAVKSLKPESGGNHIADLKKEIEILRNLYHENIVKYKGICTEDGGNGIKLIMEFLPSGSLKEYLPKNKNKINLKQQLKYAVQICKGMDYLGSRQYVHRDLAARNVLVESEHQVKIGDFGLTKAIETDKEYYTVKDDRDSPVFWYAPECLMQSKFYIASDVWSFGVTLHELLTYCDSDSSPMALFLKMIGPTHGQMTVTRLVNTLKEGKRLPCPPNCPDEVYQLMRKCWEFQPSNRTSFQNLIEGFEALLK

[3] = target: Tyrosine-protein kinase JAK1 (Homo sapiens) (UniProt P23458); details: at 1 µM
[4] = target: Tyrosine-protein kinase JAK2 (Homo sapiens) (UniProt O60674); details: at 0.1 µM
Sequence of Tyrosine-protein kinase JAK2 (Homo sapiens) (O60674 whole entry): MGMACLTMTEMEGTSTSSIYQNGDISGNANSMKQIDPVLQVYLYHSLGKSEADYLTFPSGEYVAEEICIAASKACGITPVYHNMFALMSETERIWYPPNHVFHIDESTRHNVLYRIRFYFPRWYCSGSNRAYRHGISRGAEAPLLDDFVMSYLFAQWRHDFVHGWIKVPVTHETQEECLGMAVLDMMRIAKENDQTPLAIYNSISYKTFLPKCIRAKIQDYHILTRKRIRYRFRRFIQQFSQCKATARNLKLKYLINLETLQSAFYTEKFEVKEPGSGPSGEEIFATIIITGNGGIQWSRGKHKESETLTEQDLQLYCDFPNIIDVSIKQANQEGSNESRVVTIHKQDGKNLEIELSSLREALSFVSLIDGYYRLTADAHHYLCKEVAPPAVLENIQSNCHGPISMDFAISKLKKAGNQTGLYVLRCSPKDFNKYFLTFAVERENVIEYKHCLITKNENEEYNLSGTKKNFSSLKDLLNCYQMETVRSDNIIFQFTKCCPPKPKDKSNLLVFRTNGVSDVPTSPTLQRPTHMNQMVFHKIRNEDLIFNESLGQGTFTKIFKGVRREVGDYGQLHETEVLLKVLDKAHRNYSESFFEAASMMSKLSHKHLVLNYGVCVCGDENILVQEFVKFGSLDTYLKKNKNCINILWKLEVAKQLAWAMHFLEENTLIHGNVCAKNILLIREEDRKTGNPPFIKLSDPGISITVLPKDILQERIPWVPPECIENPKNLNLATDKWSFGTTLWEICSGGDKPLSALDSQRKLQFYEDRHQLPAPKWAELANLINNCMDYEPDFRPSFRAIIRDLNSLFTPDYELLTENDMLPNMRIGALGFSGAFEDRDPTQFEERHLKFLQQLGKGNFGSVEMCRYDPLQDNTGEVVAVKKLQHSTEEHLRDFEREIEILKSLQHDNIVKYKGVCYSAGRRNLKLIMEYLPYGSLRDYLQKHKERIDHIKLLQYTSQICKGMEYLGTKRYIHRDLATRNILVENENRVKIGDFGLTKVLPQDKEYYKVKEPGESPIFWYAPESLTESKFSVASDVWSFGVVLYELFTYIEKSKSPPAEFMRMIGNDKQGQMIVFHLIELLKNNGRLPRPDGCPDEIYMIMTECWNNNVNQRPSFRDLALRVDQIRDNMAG

[5] = target: Tyrosine-protein kinase JAK2 (Homo sapiens) (UniProt O60674); details: at 1 µM
[6] = target: T2, Tyrosine-protein kinase JAK3 (Homo sapiens) (UniProt P52333); details: at 0.1 µM
T2 sequence (whole entry): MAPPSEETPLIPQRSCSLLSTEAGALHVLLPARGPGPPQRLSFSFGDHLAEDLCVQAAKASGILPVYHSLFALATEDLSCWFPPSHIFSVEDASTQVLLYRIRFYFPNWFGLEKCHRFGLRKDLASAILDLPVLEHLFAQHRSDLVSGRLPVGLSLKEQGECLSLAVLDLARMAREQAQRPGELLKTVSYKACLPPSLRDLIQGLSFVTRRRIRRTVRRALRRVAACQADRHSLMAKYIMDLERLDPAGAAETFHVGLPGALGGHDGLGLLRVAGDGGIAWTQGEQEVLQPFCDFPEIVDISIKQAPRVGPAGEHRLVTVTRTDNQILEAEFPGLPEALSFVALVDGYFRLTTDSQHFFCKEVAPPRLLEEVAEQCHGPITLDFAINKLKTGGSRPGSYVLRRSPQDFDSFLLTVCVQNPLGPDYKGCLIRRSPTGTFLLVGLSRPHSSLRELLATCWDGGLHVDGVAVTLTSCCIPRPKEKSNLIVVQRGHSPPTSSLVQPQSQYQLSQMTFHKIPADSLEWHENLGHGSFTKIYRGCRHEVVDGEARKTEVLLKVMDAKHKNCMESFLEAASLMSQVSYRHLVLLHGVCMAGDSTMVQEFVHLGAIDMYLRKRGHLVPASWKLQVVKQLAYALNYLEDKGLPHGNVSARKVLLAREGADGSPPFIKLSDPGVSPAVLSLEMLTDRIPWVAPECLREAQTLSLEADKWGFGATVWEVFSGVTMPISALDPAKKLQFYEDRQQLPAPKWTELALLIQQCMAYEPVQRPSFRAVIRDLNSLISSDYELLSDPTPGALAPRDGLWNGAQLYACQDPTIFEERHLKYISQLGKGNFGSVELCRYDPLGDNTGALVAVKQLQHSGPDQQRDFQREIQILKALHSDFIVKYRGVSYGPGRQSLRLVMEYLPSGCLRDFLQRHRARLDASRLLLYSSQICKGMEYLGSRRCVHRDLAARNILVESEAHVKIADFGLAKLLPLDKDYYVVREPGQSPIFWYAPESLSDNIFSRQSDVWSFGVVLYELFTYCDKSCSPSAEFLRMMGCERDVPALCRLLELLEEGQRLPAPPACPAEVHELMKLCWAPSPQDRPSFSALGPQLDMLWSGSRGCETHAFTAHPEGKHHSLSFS

[7] = target: T2, Tyrosine-protein kinase JAK3 (Homo sapiens); details: at 1 µM
[8] = target: Vascular endothelial growth factor receptor 2 (Homo sapiens) (UniProt P35968); details: at 0.1 µM
[9] = target: Vascular endothelial growth factor receptor 2 (Homo sapiens) (UniProt P35968); details: at 1 µM
[10] = target: Mast/stem cell growth factor receptor Kit (Homo sapiens) (UniProt P10721); details: at 0.1 µM
Sequence of Mast/stem cell growth factor receptor Kit (Homo sapiens) (P10721 whole entry): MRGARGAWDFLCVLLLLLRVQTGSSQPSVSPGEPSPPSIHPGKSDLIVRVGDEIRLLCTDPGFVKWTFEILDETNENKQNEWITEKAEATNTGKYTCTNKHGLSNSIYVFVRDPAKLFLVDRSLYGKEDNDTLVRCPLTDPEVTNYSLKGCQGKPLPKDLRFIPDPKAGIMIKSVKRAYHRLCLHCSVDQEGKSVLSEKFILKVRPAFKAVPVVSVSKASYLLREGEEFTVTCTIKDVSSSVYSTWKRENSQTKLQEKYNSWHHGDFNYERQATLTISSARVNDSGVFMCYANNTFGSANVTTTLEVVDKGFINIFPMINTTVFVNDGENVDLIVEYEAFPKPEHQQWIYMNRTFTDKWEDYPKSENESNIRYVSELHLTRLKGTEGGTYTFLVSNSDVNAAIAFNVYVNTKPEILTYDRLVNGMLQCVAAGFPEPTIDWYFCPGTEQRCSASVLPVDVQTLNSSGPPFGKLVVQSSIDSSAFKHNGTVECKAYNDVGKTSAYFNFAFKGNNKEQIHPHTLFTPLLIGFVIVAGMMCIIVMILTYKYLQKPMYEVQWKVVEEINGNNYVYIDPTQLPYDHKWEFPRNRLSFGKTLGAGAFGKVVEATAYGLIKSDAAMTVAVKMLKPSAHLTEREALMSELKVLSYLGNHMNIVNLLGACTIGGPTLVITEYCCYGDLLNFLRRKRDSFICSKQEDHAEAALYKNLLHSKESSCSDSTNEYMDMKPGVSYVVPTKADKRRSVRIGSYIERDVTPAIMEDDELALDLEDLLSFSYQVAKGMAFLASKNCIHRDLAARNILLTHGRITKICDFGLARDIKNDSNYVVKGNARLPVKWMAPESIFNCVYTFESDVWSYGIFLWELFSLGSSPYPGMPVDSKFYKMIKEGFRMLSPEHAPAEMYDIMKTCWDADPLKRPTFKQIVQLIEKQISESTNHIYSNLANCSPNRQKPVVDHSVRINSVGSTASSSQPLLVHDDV

[11] = target: Mast/stem cell growth factor receptor Kit (Homo sapiens) (UniProt P10721); details: at 1 µM
[12] = test system: Mast/stem cell growth factor receptor Kit (Homo sapiens), P10721 [D816V]; details: at 0.1 µM
Sequence of Mast/stem cell growth factor receptor Kit (Homo sapiens), P10721 [D816V] (P10721 whole entry D816V): as the sequence (P10721 whole entry) above, with D816V counted along it

[13] = test system: Mast/stem cell growth factor receptor Kit (Homo sapiens), P10721 [D816V]; details: at 1 µM
[14] = test system: Mast/stem cell growth factor receptor Kit (Homo sapiens), P10721 [T670I]; details: at 0.1 µM
Sequence of Mast/stem cell growth factor receptor Kit (Homo sapiens), P10721 [T670I] (P10721 whole entry T670I): as the sequence (P10721 whole entry) above, with T670I counted along it

[15] = test system: Mast/stem cell growth factor receptor Kit (Homo sapiens), P10721 [T670I]; details: at 1 µM
[16] = test system: Mast/stem cell growth factor receptor Kit (Homo sapiens), P10721 [V560G]; details: at 0.1 µM
Sequence of Mast/stem cell growth factor receptor Kit (Homo sapiens), P10721 [V560G] (P10721 whole entry V560G): as the sequence (P10721 whole entry) above, with V560G counted along it

[17] = test system: Mast/stem cell growth factor receptor Kit (Homo sapiens), P10721 [V560G]; details: at 1 µM
[18] = target: Tyrosine-protein kinase Lck (Homo sapiens) (UniProt P06239); details: at 0.1 µM
Sequence of Tyrosine-protein kinase Lck (Homo sapiens) (P06239 2-509 limits assumed): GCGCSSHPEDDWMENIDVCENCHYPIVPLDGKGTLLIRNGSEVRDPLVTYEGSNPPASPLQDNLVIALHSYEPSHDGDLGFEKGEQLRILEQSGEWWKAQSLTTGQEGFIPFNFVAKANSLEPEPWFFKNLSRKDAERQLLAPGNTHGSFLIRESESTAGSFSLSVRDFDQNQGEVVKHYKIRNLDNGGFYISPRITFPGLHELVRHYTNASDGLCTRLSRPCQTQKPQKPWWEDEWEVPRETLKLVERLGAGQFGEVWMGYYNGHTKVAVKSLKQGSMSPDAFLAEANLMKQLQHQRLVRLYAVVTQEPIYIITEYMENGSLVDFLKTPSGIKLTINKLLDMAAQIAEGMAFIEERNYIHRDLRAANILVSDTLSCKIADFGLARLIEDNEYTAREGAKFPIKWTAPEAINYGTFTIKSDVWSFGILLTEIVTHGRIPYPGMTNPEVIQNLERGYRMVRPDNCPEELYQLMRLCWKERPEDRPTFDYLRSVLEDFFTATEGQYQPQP

[19] = target: Tyrosine-protein kinase Lck (Homo sapiens) (UniProt P06239); details: at 1 µM
[20] = target: Leukocyte tyrosine kinase receptor (Homo sapiens) (UniProt P29376); details: at 0.1 µM
Sequence of Leukocyte tyrosine kinase receptor (Homo sapiens) (P29376 whole entry): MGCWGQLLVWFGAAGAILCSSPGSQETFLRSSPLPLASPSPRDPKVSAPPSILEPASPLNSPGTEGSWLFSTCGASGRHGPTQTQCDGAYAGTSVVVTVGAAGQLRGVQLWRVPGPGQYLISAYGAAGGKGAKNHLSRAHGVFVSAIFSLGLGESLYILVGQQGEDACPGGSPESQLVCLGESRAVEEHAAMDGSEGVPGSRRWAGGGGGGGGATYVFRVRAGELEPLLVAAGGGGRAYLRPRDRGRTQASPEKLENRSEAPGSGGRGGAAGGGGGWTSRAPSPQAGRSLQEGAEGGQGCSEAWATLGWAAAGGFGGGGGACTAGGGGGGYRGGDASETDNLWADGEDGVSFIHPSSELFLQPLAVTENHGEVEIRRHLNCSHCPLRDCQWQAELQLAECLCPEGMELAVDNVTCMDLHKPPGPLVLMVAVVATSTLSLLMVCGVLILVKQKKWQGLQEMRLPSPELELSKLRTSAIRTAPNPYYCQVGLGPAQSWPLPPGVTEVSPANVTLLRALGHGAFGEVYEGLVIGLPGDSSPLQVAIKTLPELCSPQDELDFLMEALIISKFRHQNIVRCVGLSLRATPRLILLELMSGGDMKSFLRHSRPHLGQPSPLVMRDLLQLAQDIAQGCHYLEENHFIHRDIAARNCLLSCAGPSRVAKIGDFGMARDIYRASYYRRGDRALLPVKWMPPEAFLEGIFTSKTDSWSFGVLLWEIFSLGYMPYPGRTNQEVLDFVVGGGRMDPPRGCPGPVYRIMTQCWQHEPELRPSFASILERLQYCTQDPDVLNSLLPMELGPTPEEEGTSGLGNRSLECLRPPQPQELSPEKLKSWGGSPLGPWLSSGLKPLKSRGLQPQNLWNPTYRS

| Compound | inhibition [1] | inhibition [2] | inhibition [3] | inhibition [4] | inhibition [5] | inhibition [6] | inhibition [7] | inhibition [8] | inhibition [9] | inhibition [10] | inhibition [11] | inhibition [12] | inhibition [13] | inhibition [14] | inhibition [15] | inhibition [16] | inhibition [17] | inhibition [18] | inhibition [19] | inhibition [20] |
| --- | --- | --- | --- | --- | --- | --- | --- | --- | --- | --- | --- | --- | --- | --- | --- | --- | --- | --- | --- | --- |
| CN1CCC(n2cnc(-c3ccc(F)cc3)c2-c2ccnc(NCCO)n2)CC1 | 2.24% | 4.93% | 7.32% | 0.46% | 1.42% | -2.19% | -0.11% | 5.3% | 9.32% | 4.45% | 10.7% | 1.99% | 7.69% | 3.05% | 6.22% | -1.29% | -0.38% | 2% | 1.46% | 4.62% |
| CNC(=O)c1sc(-n2cnc3cc(OC)c(OC)cc32)cc1OCc1ccccc1C(F)(F)F | 3.59% | 0.71% | 7.26% | -0.02% | 0.52% | -2.82% | -0.34% | 4.23% | 12.4% | 4.06% | 6.11% | 2.29% | 6.55% | 1.67% | 1.95% | -0.58% | 0.44% | 3.6% | 11.9% | 2.32% |
| O=C(O[C@H]1CN[C@H](C#Cc2cc3ncnc(Nc4ccc5c(cnn5Cc5ccccc5)c4)c3s2)C1)N1CCOCC1 | -0.49% | 0.1% | 3.26% | -0.37% | -1.59% | -0.78% | 1.24% | -0.01% | 8.91% | -3.59% | 0.9% | -4.43% | -0.62% | -1.83% | -1.48% | -1.18% | -0.48% | 0.34% | 6.67% | 0.04% |
| COc1c(C(N)=O)cc(-c2ccc(Cl)cc2)cc1-c1ccc(S(N)(=O)=O)cc1 | 2.4% | 1.1% | 3.15% | 2.98% | 3.05% | 0.08% | -0.75% | 6.96% | 9.32% | 6.94% | 11.2% | 3.27% | 3.88% | 1.48% | 2.82% | 1.14% | -3.65% | 3.23% | 2.89% | 5.37% |
| O=C(O[C@H]1CN[C@H](C#Cc2cc3ncnc(Nc4ccc(OCc5cccc(F)c5)c(Cl)c4)c3s2)C1)N1CCOCC1 | 2.04% | 5.13% | 13.7% | 0.79% | 1.3% | -0.56% | -2.5% | 2.63% | 7.79% | 5.01% | 6.15% | 7.97% | 7.17% | 4.04% | 5.91% | -2.49% | -1.75% | 1.76% | 1.88% | 4.09% |
| CS(=O)(=O)Nc1ccc(-c2ccc3c(NC(=O)C4CC4)n[nH]c3c2)cc1 | 4.27% | 2.35% | -1.13% | 1.06% | 2.88% | -0.85% | 1.11% | 4.26% | 9.88% | 1.72% | 6.32% | 2.91% | 2.86% | 1.55% | 1.56% | 0.02% | 0.94% | 2.88% | 8.63% | 4.21% |
| CN1CCC(C(=O)Nc2n[nH]c3nc(-c4ccc(O)cc4)c(Br)cc23)CC1 | -1.94% and 1.71% | 2.37% and 1.02% | 19.7% and 3.43% | 1.01% and -0.3% | 1.49% and 1.42% | -3.69% and -1.35% | -2.24% and 0.59% | 7.52% and 6.12% | 24.5% and 23.2% | 3.81% and 2.92% | 12.5% and 9.42% | 4.08% and -0.48% | 5.39% and 3.49% | 2.44% and 0.42% | 4.98% and 0.1% | -0.43% and 0.93% | 0.37% and -0.64% | -0.45% and 3.18% | 7.96% and 12.4% | 11.7% and 9.83% |
| COc1ccccc1-c1cc(/C=C2\C(=O)Nc3ncc(Br)cc32)cc(Br)c1O | 3.95% | 2.55% | 0.51% | 1.66% | 3.2% | -0.19% | 5.39% | 6.49% | 8.56% | 8.06% | 27.9% | 4.84% | 1.87% | 3.92% | 3.21% | 1.58% | 4.31% | 2.46% | 8.22% | 3.94% |
| COc1cccc(-n2ncc3c(N/N=C/c4ccc(C(=O)NCCN(C)C)cc4)ncnc32)c1 | 8.64% | 4.89% | 18.1% | 2.63% | 14.1% | 0.22% | 15.4% | 43.6% | 68.7% | 15.5% | 65.8% | 7.1% | 15% | 6.62% | 52.3% | 2.06% | 5.99% | 72.9% | 94.4% | 2.24% |
| CCS(=O)(=O)c1ccc(OC)c(Nc2ncc(-c3cccc(F)c3)o2)c1 | 6.38% | 7.39% | 10.4% | 3.25% | 2.43% | -1.97% | 0.45% | 46.8% | 77% | 74.7% | 97% | 4.96% | 9.62% | 19.7% | 81.3% | 0.05% | 34.1% | 20.4% | 64.1% | 7.85% |
| Cc1cc(O)cc(C)c1/C=C/c1cncc(C(N)=O)c1 | 2.12% | -0.72% | 2.56% | 2.3% | 2.93% | -0.77% | 1.29% | 4.56% | 6.58% | 16.3% | 66.6% | 3.61% | 2.03% | 2.25% | 1.74% | 2.69% | 22.9% | 8.78% | 44.1% | 2.14% |
| Cc1ccc(-c2cc3c(NC(=O)C4CC4)ncnc3o2)cc1 | 2.63% | 2.29% | 1.7% | 2.06% | 2.55% | -0.9% | 2.42% | 6.12% | 13.4% | 8.72% | 32.2% | 4.08% | 5.68% | 4.38% | 8.01% | -2.51% | 0.4% | 2.92% | 11.2% | 4.28% |
| NC(=O)c1ccc2c(-c3ccnc(NCCCO)n3)c(-c3ccc(F)cc3)nn2c1 | 1.77% | 0.15% | 4.59% | 1.16% | 2.01% | -1.31% | -0.86% | 6.05% | 16.6% | 6.24% | 25.4% | 8.24% | 1.86% | 4.73% | 2.71% | -0.84% | 0.77% | 2.46% | 8.13% | 4.67% |
